Source: the supplement of paper PMC8728848
The sample as a whole holds a higher share of the strongest signals than the screen did.

What was measured:
Assay in all cases: glycan array binding signal (z-score within array); higher = stronger binding
Conditions in all cases: glycan notation: IUPAC condensed, linker removed; mutation: D325N
[1] = molecular target: Fuc(a1-2)[Gal(a1-3)]Gal(b1-4)[Fuc(a1-3)]GlcNAc
In short: (§1)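 Glycan array data were curated from 3228 arrays in the Consortium for Functional Glycomics database and kept only where the protein sequence was available. Glycan names were converted to IUPAC-condensed notation, and columns mapping to the same glycan were averaged. The binding signal is a within-array Z-score, averaged across arrays of the same protein sequence at different concentrations or buffers and across linkers. Negative Z-scores can be read as non-binding.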

[2] = molecular target: Fuc(a1-3)[Gal3S(b1-4)]Glc6S
In short: as §1

Gal(a1-2)Gal = molecular target: Gal(a1-2)Gal
In short: as §1

Gal(a1-3)Gal(b1-3)GlcNAc = molecular target: Gal(a1-3)Gal(b1-3)GlcNAc
In short: as §1

Gal(a1-3)Gal(b1-4)Glc = molecular target: Gal(a1-3)Gal(b1-4)Glc
In short: as §1

[3] = molecular target: Gal(b1-3)[Neu5Ac(b2-6)]GalNAc
In short: as §1

[4] = molecular target: Gal(b1-4)GlcNAc(b1-3)Gal(b1-4)[Fuc(a1-3)]GlcNAc(b1-3)Gal(b1-4)[Fuc(a1-3)]GlcNAc
In short: as §1

[5] = molecular target: Gal(b1-4)GlcNAc(b1-6)Gal(b1-4)GlcNAc(b1-6)GalNAc
In short: as §1

[6] = molecular target: Gal(b1-4)GlcNAc(b1-6)GalNAc
In short: as §1

[7] = molecular target: Gal(b1-4)GlcNAc(b1-6)[Gal(b1-3)]GalNAc
In short: as §1

GlcNAc(b1-3)Gal(b1-4)Glc = molecular target: GlcNAc(b1-3)Gal(b1-4)Glc
In short: as §1

[8] = molecular target: GlcNAc(b1-6)Gal(b1-4)GlcNAc
In short: as §1

[9] = molecular target: Man(a1-2)Man(a1-2)Man(a1-3)Man
In short: as §1

[10] = molecular target: Man(a1-2)Man(a1-3)[Man(a1-2)Man(a1-6)]Man
In short: as §1

[11] = molecular target: Man(a1-2)Man(a1-3)[Man(a1-2)Man(a1-6)]Man(a1-6)[Man(a1-2)Man(a1-2)Man(a1-3)]Man
In short: as §1

[12] = molecular target: Man(a1-2)Man(a1-6)[Man(a1-3)]Man(a1-6)[Man(a1-2)Man(a1-2)Man(a1-3)]Man
In short: as §1

[13] = molecular target: Man(a1-3)[Man(a1-6)]Man(a1-6)[Man(a1-3)]Man
In short: as §1

[14] = molecular target: Man(a1-3)[Man(a1-6)]Man(a1-6)[Man(a1-3)]Man(b1-4)GlcNAc(b1-4)GlcNAc
In short: as §1

[15] = molecular target: Neu5Ac(a2-3)Gal(b1-3)GlcNAc
In short: as §1

[16] = molecular target: Neu5Ac(a2-3)Gal(b1-4)[Fuc(a1-3)]GlcNAc(b1-3)Gal(b1-4)GlcNAc
In short: as §1

[17] = molecular target: Neu5Ac(a2-3)GalNAc(b1-4)GlcNAc
In short: as §1

Neu5Ac(a2-6)Gal = molecular target: Neu5Ac(a2-6)Gal
In short: as §1

Neu5Ac(a2-6)Gal(b1-4)Glc = molecular target: Neu5Ac(a2-6)Gal(b1-4)Glc
In short: as §1

Neu5Ac(a2-6)GalNAc = molecular target: Neu5Ac(a2-6)GalNAc
In short: as §1

[18] = molecular target: Neu5Ac(a2-8)Neu5Ac(a2-8)Neu5Ac
In short: as §1

B1: Surfactant Protein D (Human); Neck + Carbohydrate Recognition Domain (NCRD) (Homo sapiens) (protein)
chain: MLLFLLSALVLLTQPLGYLEAEMKTYSHRTMPSACTLVMCSSVESGLPGRDRDGREGPRGEKGDPGLPGAAGQAGMPGQAGPVGPKGDNGSVGEPGPKGDTGPSGPPGPPGVPGPAGREGALGKQGNIGPQGKPGPKGEAGPKGEVGAPGMQGSAGARGLAGPKGERGVPGERGVPGNTGAAGSAGAMGPQGSPGARGPPGLKGDKGIPGDKGAKGESGLPDVASLRQQVEALQGQVQHLQAAFSQYKKVELFPNGQSVGEKIFKTAQFVKPFTEAQLLCTQAGGQLASPRSAAENAALQQLVVAKNEAAFLSMTDSKTEGKFTYPTGESLVYSNWAPGEPNDNGGSEDCVEIFTNGKWNDRACGEKRLVVCEF
- glycan array binding signal (z-score) [1]: -0.1
- glycan array binding signal (z-score) [2]: -0.117
- glycan array binding signal (z-score) (Gal(a1-2)Gal): -0.109
- glycan array binding signal (z-score) (Gal(a1-3)Gal(b1-3)GlcNAc): -0.169
- glycan array binding signal (z-score) (Gal(a1-3)Gal(b1-4)Glc): -0.123
- glycan array binding signal (z-score) [3]: -0.139
- glycan array binding signal (z-score) [4]: -0.105
- glycan array binding signal (z-score) [5]: -0.132
- glycan array binding signal (z-score) [6]: -0.138
- glycan array binding signal (z-score) [7]: -0.128
- glycan array binding signal (z-score) (GlcNAc(b1-3)Gal(b1-4)Glc): -0.118
- glycan array binding signal (z-score) [8]: -0.138
- glycan array binding signal (z-score) [9]: 2.18
- glycan array binding signal (z-score) [10]: 1.77
- glycan array binding signal (z-score) [11]: 9.38
- glycan array binding signal (z-score) [12]: 8.54
- glycan array binding signal (z-score) [13]: 11.2
- glycan array binding signal (z-score) [14]: 0.338
- glycan array binding signal (z-score) [15]: -0.127
- glycan array binding signal (z-score) [16]: -0.114
- glycan array binding signal (z-score) [17]: -0.148
- glycan array binding signal (z-score) (Neu5Ac(a2-6)Gal): -0.148
- glycan array binding signal (z-score) (Neu5Ac(a2-6)Gal(b1-4)Glc): -0.153
- glycan array binding signal (z-score) (Neu5Ac(a2-6)GalNAc): -0.129
- glycan array binding signal (z-score) [18]: -0.163
